Data: ChEMBL document CHEMBL1961873, “Compounds: GSK PKIS; Assays: Nanosyn kinase panel” (2012)
Where “and” joins values, the source holds several entries; their conditions need not be identical. Identical values can stand only once.

Columns and labels:
[1] = target: Tyrosine-protein kinase Fer (Homo sapiens) (UniProt P16591); conditions: at 1 µM
[2] = target: Tyrosine-protein kinase Fes/Fps (Homo sapiens) (UniProt P07332); conditions: at 0.1 µM
[3] = target: Tyrosine-protein kinase Fes/Fps (Homo sapiens) (UniProt P07332); conditions: at 1 µM
[4] = target: Fibroblast growth factor receptor 1 (Homo sapiens) (UniProt P11362); conditions: at 0.1 µM
[5] = target: Fibroblast growth factor receptor 1 (Homo sapiens) (UniProt P11362); conditions: at 1 µM
[6] = target: Fibroblast growth factor receptor 2 (Homo sapiens) (UniProt P21802); conditions: at 0.1 µM
[7] = target: Fibroblast growth factor receptor 2 (Homo sapiens) (UniProt P21802); conditions: at 1 µM
[8] = target: Fibroblast growth factor receptor 3 (Homo sapiens) (UniProt P22607); conditions: at 0.1 µM
[9] = target: Fibroblast growth factor receptor 3 (Homo sapiens) (UniProt P22607); conditions: at 1 µM
[10] = target: Fibroblast growth factor receptor 4 (Homo sapiens) (UniProt P22455); conditions: at 0.1 µM;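 further: values are mean percent inhibition of FGFR4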
Chain of Fibroblast growth factor receptor 4 (Homo sapiens) (P22455 22-802 limits assumed): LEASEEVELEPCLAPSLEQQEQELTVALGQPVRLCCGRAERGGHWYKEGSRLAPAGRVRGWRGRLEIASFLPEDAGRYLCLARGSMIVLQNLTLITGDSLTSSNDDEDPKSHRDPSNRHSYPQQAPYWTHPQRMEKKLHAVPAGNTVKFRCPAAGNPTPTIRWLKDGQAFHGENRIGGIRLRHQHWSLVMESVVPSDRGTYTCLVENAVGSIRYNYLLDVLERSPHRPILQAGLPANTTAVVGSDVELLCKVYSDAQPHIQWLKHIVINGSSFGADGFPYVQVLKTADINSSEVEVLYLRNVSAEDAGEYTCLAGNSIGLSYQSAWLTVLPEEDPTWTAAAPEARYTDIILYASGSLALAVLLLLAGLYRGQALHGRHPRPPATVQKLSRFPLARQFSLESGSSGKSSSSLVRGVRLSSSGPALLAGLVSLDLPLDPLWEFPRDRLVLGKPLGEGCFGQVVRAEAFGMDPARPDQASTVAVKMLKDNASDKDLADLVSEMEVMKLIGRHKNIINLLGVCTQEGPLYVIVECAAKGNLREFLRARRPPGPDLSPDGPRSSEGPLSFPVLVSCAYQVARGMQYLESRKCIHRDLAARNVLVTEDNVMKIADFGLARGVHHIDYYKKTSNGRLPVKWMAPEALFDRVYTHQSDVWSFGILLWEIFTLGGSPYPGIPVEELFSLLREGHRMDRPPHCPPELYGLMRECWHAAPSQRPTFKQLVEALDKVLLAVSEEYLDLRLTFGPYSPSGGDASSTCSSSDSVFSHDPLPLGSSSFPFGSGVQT

Chain of Fibroblast growth factor receptor 3 (Homo sapiens) (P22607 23-806 limits assumed): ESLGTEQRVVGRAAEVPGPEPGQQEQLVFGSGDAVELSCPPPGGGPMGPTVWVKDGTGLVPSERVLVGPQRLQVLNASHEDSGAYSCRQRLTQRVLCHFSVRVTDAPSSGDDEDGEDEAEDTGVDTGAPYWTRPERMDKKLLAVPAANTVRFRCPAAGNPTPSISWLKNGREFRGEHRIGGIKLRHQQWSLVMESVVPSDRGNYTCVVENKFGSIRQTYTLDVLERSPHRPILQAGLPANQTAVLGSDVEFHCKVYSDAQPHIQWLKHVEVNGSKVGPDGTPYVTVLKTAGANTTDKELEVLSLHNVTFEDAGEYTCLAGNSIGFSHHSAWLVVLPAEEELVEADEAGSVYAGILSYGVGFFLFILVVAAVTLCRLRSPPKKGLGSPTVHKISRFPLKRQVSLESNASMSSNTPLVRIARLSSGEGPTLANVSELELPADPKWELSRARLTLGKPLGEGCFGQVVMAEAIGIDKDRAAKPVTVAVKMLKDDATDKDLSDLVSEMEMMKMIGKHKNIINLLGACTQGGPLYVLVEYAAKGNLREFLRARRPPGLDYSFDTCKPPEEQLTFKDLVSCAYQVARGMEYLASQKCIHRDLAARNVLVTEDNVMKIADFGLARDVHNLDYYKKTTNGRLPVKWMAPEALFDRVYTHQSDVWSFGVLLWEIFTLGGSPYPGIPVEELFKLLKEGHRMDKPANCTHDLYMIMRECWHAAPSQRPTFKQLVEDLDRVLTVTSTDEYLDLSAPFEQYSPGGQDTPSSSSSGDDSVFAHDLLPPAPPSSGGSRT
Chain of Tyrosine-protein kinase Fes/Fps (Homo sapiens) (P07332 whole entry): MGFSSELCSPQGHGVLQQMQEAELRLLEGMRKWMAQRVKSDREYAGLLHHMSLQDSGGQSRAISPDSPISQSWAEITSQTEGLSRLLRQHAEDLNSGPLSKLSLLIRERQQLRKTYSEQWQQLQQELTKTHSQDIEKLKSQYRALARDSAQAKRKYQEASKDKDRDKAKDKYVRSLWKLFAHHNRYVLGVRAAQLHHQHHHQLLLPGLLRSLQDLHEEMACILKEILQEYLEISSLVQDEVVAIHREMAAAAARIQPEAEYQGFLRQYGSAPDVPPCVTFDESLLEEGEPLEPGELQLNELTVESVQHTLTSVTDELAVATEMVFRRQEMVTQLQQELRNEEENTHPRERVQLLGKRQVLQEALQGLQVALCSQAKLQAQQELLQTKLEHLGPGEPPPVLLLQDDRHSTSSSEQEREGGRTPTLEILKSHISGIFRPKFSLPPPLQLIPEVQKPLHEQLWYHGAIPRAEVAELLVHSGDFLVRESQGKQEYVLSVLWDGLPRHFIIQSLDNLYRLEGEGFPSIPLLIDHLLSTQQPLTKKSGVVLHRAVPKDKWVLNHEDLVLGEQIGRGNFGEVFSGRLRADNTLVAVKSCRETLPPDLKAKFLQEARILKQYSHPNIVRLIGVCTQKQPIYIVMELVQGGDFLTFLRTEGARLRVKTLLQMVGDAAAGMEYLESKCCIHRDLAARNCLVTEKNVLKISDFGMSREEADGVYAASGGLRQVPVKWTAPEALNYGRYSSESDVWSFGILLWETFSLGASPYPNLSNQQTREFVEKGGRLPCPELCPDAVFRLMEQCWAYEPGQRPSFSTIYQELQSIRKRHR
Chain of Tyrosine-protein kinase Fer (Homo sapiens) (P16591 whole entry, looked up): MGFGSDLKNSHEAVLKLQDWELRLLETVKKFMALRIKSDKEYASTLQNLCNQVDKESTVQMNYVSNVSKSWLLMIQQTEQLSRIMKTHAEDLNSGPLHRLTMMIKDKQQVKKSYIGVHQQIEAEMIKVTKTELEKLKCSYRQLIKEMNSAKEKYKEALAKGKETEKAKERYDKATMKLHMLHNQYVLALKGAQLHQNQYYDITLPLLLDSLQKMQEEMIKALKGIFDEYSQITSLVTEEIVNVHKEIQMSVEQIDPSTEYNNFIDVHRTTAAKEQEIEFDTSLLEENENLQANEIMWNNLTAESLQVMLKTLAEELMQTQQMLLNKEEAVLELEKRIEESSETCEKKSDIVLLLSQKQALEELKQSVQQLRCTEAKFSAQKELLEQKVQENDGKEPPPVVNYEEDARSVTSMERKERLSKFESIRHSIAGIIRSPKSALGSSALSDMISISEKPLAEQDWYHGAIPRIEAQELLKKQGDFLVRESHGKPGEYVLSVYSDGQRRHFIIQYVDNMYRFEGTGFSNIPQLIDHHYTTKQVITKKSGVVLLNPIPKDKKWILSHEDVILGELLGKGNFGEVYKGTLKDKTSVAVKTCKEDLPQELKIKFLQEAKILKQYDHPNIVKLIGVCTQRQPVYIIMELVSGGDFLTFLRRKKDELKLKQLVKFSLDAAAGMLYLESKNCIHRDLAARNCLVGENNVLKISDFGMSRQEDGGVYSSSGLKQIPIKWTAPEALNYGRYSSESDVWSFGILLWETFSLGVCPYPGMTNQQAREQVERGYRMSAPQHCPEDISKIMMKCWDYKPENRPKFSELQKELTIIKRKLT
Chain of Fibroblast growth factor receptor 1 (Homo sapiens) (P11362 22-822 limits assumed): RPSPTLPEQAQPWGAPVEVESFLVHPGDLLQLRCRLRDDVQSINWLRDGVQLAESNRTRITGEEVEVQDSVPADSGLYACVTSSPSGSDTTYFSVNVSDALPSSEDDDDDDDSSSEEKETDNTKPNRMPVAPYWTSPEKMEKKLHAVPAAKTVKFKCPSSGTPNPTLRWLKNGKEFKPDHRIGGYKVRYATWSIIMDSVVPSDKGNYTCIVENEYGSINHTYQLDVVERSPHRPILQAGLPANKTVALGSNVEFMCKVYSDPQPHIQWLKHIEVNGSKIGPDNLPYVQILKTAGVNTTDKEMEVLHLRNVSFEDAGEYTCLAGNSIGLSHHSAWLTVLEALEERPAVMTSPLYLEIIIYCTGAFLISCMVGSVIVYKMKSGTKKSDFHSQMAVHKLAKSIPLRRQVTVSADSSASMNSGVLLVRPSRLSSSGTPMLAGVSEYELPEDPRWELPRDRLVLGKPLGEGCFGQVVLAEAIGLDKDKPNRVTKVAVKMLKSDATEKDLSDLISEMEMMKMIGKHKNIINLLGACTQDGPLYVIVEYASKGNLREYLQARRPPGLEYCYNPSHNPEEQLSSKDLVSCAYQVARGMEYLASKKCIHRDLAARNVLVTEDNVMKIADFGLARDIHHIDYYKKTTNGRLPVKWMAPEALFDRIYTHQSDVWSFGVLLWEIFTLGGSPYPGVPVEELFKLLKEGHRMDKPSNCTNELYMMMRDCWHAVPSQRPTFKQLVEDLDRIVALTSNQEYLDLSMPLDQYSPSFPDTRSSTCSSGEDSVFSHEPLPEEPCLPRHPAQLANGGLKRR
Chain of Fibroblast growth factor receptor 2 (Homo sapiens) (P21802 22-821 limits assumed): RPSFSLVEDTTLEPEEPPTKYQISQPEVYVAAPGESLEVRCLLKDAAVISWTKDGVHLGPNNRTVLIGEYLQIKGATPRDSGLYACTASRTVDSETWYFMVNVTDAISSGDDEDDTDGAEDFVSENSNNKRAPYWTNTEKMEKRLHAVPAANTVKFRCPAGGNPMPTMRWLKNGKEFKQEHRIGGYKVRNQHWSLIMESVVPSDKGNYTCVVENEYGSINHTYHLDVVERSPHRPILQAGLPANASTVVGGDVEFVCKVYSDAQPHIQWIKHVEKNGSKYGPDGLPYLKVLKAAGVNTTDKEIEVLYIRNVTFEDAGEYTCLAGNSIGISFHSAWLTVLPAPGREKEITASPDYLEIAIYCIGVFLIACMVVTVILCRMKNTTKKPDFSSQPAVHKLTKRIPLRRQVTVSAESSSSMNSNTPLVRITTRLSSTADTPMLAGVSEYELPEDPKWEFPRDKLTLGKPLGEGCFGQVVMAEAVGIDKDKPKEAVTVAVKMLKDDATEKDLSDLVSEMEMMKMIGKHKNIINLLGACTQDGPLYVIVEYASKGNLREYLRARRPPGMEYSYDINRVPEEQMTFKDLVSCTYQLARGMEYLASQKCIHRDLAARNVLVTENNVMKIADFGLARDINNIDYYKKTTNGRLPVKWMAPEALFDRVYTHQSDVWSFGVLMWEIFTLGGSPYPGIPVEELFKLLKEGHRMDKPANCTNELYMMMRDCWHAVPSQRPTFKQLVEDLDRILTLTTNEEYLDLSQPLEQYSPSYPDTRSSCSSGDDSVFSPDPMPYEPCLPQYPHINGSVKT

Compound	inhibition [1]	inhibition [2]	inhibition [3]	inhibition [4]	inhibition [5]	inhibition [6]	inhibition [7]	inhibition [8]	inhibition [9]	inhibition [10]
Nc1ncnc2occ(-c3ccc(NC(=O)Nc4cc(C(F)(F)F)ccc4F)cc3)c12	29.4% and 17.7%	1.99% and -1.17%	3.25% and -0.8%	3.81% and 0.38%	29.8% and 19.3%	14.1% and 7.78%	52.2% and 43.8%	6.93% and 1.4%	34.3% and 17.9%	2.49% and 0.65%
CCN1CCC(C(=O)Nc2n[nH]c3nnc(-c4cccc(F)c4F)cc23)CC1	1.37%	-0.22%	-1.05%	-4.59%	-1.81%	-0.41%	-2.18%	-0.59%	2.01%	1.8%
NS(=O)(=O)c1ccc(N/N=C2\C(=O)Nc3ccc(C(=O)NCc4ccncc4)cc32)cc1	5.14%	2.4%	1.67%	3.12%	5.51%	1.27%	11.9%	4.61%	8.12%	-2.09%
COc1c(C(N)=O)cc(-c2ccc(Cl)cc2)cc1-c1ccc(S(N)(=O)=O)cc1	5.66%	3.78%	5.26%	7.12%	7.58%	5.92%	5.85%	5.11%	6.87%	4.18%
N#Cc1ccc2c(-c3ccnc(NC4CC4)n3)c(-c3ccc(F)cc3)nn2c1	-0.62%	1.05%	1.43%	-2.46%	1.96%	1.16%	2.21%	1.76%	1.06%	1.18%
CS(=O)(=O)CCNCc1ccc(-c2ccc3ncnc(Nc4ccc(OCc5ccccc5)cc4)c3c2)o1	0.38%	3.93%	3.54%	6.5%	3.85%	3.26%	4.3%	4.56%	3.89%	1.63%
CS(=O)(=O)CCNCc1ccc(-c2ccc3ncnc(Nc4ccc(OCc5cccc(C(F)(F)F)c5)cc4)c3c2)o1	0.74%	3.52%	4.12%	6.33%	10.8%	6.07%	14.2%	9.13%	10.7%	4.16%
Cn1c(-c2nonc2N)nc2cnccc21	6.7%	2.6%	3.53%	4.78%	2.36%	2.83%	1.91%	5.11%	1.94%	-0.24%
CCS(=O)(=O)c1ccc(OC)c(Nc2ncc(-c3cccc(C(C)=O)c3)o2)c1	3.06%	1.69%	2.72%	4.89%	12.9%	17.2%	52.6%	20%	60%	1.41%
NC(=O)c1ccc2c(-c3ccnc(NCCCO)n3)c(-c3ccc(F)cc3)nn2c1	6.71%	3%	5.19%	8.04%	8.15%	4.29%	9.62%	5.45%	7.13%	0.14%
CNC(=O)c1ncccc1Nc1nc(Nc2cc3c(cc2OC)CCCN3C(=O)CN(C)C)nc2[nH]ccc12	80.1%	44.3%	80.6%	9.89%	3.03%	6.69%	6.99%	7.55%	4.61%	2.18%
Cc1cc(O)cc(C)c1/C=C/c1cncc(C(N)=O)c1	1.87%	1.69%	1.94%	2.16%	7.91%	2.08%	7.34%	4.56%	4.79%	-4.55%
Fc1cccc(COc2ccc(Nc3ncncc3C#Cc3ccccc3)cc2Cl)c1	6.06%	2.55%	3.61%	2.88%	2.38%	4.03%	5.85%	4.99%	3.8%	0.25%
CC1=C(C(=O)Nc2ccc3[nH]nc(C)c3c2)C(c2ccc(C(F)(F)F)cc2)CC(=O)N1 (stereo not given)	3.02%	1.58%	2.34%	-0.57%	9.3%	4.48%	13.4%	5.62%	8.47%	-0.06%
Cc1cc(O)cc(C)c1/C=C/c1cncc(C(=O)OC(C)(C)C)c1	3.02%	1.48%	2.34%	1.91%	3.93%	1.65%	5.08%	7.81%	7.63%	1.4%
CC1=C(C(=O)Nc2ccc3[nH]ncc3c2)C(c2ccc(F)cc2)N=C(c2ccc(C(F)(F)F)nc2)N1 (stereo not given)	2.23%	1.4%	2.21%	6.73%	7.75%	4.37%	9.66%	4.88%	7.89%	0.81%

Compound	inhibition [1]	inhibition [2]	inhibition [3]	inhibition [4]	inhibition [5]	inhibition [6]	inhibition [7]	inhibition [8]	inhibition [9]	inhibition [10]
NS(=O)(=O)c1ccc(N/N=C2\C(=O)Nc3cccc(CCc4ccncc4)c32)cc1	5.66%	0.64%	-0.42%	5.09%	16.7%	7.6%	18.2%	6.3%	19.2%	4.76%
COc1cccc(Nc2nccc(-c3cnn4ncccc34)n2)c1	48%	8.87%	50.3%	-2.04%	4.55%	1.68%	16.6%	0.93%	10.9%	1.56%
N#Cc1cccc(Nc2ncc(-c3ccccc3)o2)c1	5.33%	0.93%	1.79%	-4.35%	2.95%	2.66%	7.1%	2.72%	4.48%	-2.65%
O=C(O[C@H]1CN[C@H](C#Cc2cc3ncnc(Nc4ccc(OCc5cccc(F)c5)c(Cl)c4)c3s2)C1)N1CCOCC1	5.25%	3.88%	3.5%	1.16%	3.49%	6.97%	4.24%	5.89%	6.62%	1.38%
COc1ccc(-c2nn3ncccc3c2-c2ccnc(Nc3ccc(F)c(F)c3)n2)cc1	7.64%	2.66%	2.57%	4.92%	0.84%	5.14%	7.4%	5.17%	7.65%	1.42%
Cc1c2ccc(N(C)c3ccnc(Nc4cccc(S(N)(=O)=O)c4)n3)cc2nn1C	74.1%	15.2%	56.1%	24.9%	62.6%	50%	69.9%	35.5%	70.1%	2.26%
O=C(O[C@H]1CN[C@H](C#Cc2cc3ncnc(Nc4ccc5c(cnn5Cc5ccccc5)c4)c3s2)C1)N1CCOCC1	0.92%	-0.09%	-1.2%	-2.97%	-1.28%	-0.61%	-0.52%	0.4%	0.43%	0.54%
CS(=O)(=O)CCNCc1ccoc1-c1ccc2ncnc(Nc3ccc(OCc4ccccc4)cc3)c2c1	1.52%	1.6%	0.27%	-2.87%	2.44%	-0.37%	2.62%	2.09%	3.53%	0.96%
Nc1nccc(-c2c(-c3ccc(F)cc3)ncn2C2CCNCC2)n1	-1.75% and 3.19%	-3.81% and -0.12%	-3.68% and -0.18%	-5.66% and -0.16%	-4.83% and 1.62%	-3.3% and 0.04%	-3.58% and 1.03%	-3.25% and 3.33%	-1.53% and 2.36%	-0.08% and 3.95%
CN(c1ccc(NC(=O)NCCN2CCOCC2)cc1)c1ccnc(Nc2ccc(CS(C)(=O)=O)cc2)n1	20.6%	2.04%	7.78%	1.48%	0.91%	7.93%	14.8%	6.19%	10.3%	1.27%
COc1cccc(-n2ncc3c(N/N=C/c4ccc(C(=O)NCCN(C)C)cc4)ncnc32)c1	1.12%	1.87%	3.63%	4.74%	9.7%	5.08%	10.7%	6.47%	9.95%	0.01%
NS(=O)(=O)c1cccc(N/C=C2\C(=O)Nc3ccccc32)c1	6.18%	3.03%	3.46%	5.1%	8.92%	7.77%	26.9%	8.3%	21%	-4.72%
CC(C)c1ccc(-c2cc(-c3c[nH]nc3-c3ccccn3)ccn2)cc1	2.58%	0.8%	1.23%	6.6%	1.8%	-0.22%	3.83%	3.55%	1.81%	0.39%
Cc1nnc(-c2cccc(-c3ccc(C(=O)NCC4CC4)cc3)c2)o1	3.05%	4.04%	4.25%	2.64%	0.61%	4.95%	5.08%	6.23%	6.22%	-0.29%
CS(=O)(=O)Nc1ccc(-c2cc(-c3ccccc3)cc(C(N)=O)c2N)cc1	1.1%	1.07%	1.64%	0.45%	3.2%	1.73%	4.95%	-0.12%	8.3%	0.07%
